Activity calls are given as the source filed them.
Tests used:
[1] = tested on: Plasmodium falciparum Sir2 (PF13_0152, Sir2A); test: pfSir2 binders on small-molecule microarrays, primary screen, biochemical, small-molecule microarray, 635 nm fluorescence (AID 1098); conditions: small-molecule microarray binding, fluorescence 635 nm; higher = more signal;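 further: score merges spot fluorescence intensity with its signal-to-noise ratio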
[2] = small-molecule microarray binders of probe aDKK1, primary screen, biochemical, biotinylated probe, 635/667 nm fluorescence (AID 1099); conditions: higher = more signal;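 further: score merges 667nm spot fluorescence with signal to noise across triplicate slides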
[3] = small-molecule microarray binders of probe aCHRDL2, primary screen, biochemical, biotinylated probe, 635/667 nm fluorescence (AID 1100); conditions: higher = more signal
[4] = splicing luciferase reporter signal modulators, primary screen, spliceosome inhibition project, cell-based, HEK293, splice +/- reporter (AID 1101); conditions: luminescence, 24 h, higher = more signal, called active from +8 up or from −8 down;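 further: HEK293 cells carrying a splicing-competent luciferase reporter gene; test concentration not given here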
[5] = target: Fibroblast growth factor 10 (Homo sapiens) (UniProt O15520); test: FGF10 binders on small-molecule microarrays, primary screen, biochemical, small-molecule microarray, 635 nm fluorescence (AID 1102); conditions: FGF10 binding, fluorescence 635 nm, higher = more signal
Sequence of Fibroblast growth factor 10 (Homo sapiens) (O15520 whole entry, looked up): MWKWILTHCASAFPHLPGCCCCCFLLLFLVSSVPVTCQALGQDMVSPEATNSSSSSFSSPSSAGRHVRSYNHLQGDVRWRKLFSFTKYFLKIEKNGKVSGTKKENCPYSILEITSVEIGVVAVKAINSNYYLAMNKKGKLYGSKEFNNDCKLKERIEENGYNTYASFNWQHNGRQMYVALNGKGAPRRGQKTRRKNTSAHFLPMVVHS

[6] = tested on: glycogen synthase kinase-3 (GSK3A per assay name; protocol says GSK3B); test: GSK3 binders on small-molecule microarrays, primary screen, biochemical, small-molecule microarray, 635 nm fluorescence, GSK3A (AID 1103); conditions: small-molecule microarray binding, fluorescence 635 nm; higher = more signal; further: the record names both GSK3A and GSK3B
[7] = target: Epidermal growth factor receptor (Homo sapiens) (UniProt P00533); test: EGFR binders on small-molecule microarrays, primary screen, biochemical, small-molecule microarray, 635 nm fluorescence (AID 1104); conditions: EGFR binding, higher = more signal;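 further: score merges 667 nm emission intensity with spot signal to noise over triplicate slides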
Sequence of Epidermal growth factor receptor (Homo sapiens) (P00533 whole entry, looked up): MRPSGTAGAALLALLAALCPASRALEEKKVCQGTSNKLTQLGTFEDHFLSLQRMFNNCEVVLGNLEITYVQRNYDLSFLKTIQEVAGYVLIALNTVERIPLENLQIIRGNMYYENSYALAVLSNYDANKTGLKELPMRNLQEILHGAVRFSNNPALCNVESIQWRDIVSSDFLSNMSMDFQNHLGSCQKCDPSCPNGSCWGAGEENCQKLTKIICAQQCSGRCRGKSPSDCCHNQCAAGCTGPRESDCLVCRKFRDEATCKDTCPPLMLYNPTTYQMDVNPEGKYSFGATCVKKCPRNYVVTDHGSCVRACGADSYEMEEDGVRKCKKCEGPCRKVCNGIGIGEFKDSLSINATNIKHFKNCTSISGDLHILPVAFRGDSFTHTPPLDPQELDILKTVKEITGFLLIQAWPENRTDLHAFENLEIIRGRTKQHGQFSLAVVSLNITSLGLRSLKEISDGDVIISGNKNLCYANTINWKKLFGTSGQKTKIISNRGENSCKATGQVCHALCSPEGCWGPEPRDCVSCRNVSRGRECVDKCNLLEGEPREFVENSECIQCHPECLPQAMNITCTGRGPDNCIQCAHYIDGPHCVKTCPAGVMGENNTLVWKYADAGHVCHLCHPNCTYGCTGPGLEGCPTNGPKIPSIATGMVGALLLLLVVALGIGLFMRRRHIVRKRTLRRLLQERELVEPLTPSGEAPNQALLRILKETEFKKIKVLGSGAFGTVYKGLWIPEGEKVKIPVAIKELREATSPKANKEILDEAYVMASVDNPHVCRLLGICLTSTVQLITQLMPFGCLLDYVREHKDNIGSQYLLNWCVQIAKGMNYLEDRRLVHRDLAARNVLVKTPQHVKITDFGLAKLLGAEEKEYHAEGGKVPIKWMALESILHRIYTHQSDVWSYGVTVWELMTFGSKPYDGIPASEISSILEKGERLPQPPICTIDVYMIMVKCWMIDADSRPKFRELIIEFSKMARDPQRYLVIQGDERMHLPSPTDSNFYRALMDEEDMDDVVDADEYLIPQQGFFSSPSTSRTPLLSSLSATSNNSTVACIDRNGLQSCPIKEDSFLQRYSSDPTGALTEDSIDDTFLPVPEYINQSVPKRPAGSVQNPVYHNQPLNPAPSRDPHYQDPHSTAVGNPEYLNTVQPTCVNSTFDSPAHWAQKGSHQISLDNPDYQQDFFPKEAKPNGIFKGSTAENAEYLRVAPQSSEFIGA

[8] = target: Follistatin-related protein 3 (Homo sapiens) (UniProt O95633); test: FSTL3 binders on small-molecule microarrays, primary screen, biochemical, small-molecule microarray, 635 nm fluorescence (AID 1105); conditions: FSTL3 binding, higher = more signal;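 further: score merges emission near 667 nm and signal to noise per printed spot across three slides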
Sequence of Follistatin-related protein 3 (Homo sapiens) (O95633 whole entry, looked up): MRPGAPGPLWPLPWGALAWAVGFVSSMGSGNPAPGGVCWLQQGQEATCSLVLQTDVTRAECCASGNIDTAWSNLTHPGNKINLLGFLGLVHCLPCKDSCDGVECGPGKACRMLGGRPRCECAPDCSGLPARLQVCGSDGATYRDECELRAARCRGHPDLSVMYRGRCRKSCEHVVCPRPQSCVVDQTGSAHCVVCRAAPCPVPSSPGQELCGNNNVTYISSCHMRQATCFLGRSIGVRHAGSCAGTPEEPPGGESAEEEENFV

[9] = target: Dickkopf-related protein 1 (Homo sapiens) (UniProt O94907); test: DKK1 binders on small-molecule microarrays, primary screen, biochemical, small-molecule microarray, 635 nm fluorescence scan (AID 1106); conditions: DKK1 binding, higher = more signal;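 further: score merges emission near 667 nm with signal to noise over three replicate slides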
Sequence of Dickkopf-related protein 1 (Homo sapiens) (O94907 whole entry, looked up): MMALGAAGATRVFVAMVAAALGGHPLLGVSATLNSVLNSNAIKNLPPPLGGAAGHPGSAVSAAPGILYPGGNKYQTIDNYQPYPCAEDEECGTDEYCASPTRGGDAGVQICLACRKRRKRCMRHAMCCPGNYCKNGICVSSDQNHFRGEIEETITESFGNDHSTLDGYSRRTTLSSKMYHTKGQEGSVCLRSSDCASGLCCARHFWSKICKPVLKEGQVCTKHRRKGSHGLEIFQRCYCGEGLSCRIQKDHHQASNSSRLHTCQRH

[10] = tested on: Inhibin beta A chain (activin A); test: INHBA (activin A) binders on microarrays, primary screen, biochemical, small-molecule microarray, 635 nm fluorescence scan (AID 1107); conditions: small-molecule microarray binding, higher = more signal;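 further: mouse activin A protein probed at 4.33 µg/mL on printed slides; score merges bound-protein fluorescence near 667 nm with spot signal-to-noise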
[11] = tested on: Human papillomavirus type 1a protein E7 (residues 44-93); test: HPV1a E7 fragment binders on microarrays, primary screen, biochemical, small-molecule microarray, residues 44-93, 635 nm fluorescence (AID 1108); conditions: small-molecule microarray binding, fluorescence 635 nm; higher = more signal;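 further: E7 fragment applied at 1 µg/mL in TBST for 1 h at 4 C; score combines spot fluorescence with its signal to noise ratio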
[12] = modulators of HCV replicon luciferase signal, primary screen, HCV replication inhibitor project, Huh7 cells, luciferase reporter (AID 1109); conditions: 48 h, higher = more signal;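 further: huh7 hepatoma cells harbouring a luciferase neomycin HCV replicon reporter; luciferase luminescence as measure of HCV replicon replication; test concentration not given here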
[13] = target: Left-right determination factor 2 (Homo sapiens) (UniProt O00292); test: LEFTY2 binders on small-molecule microarrays, primary screen, biochemical, small-molecule microarray, 635 nm fluorescence scan (AID 1110); conditions: LEFTY2 binding, higher = more signal
Sequence of Left-right determination factor 2 (Homo sapiens) (O00292 whole entry, looked up): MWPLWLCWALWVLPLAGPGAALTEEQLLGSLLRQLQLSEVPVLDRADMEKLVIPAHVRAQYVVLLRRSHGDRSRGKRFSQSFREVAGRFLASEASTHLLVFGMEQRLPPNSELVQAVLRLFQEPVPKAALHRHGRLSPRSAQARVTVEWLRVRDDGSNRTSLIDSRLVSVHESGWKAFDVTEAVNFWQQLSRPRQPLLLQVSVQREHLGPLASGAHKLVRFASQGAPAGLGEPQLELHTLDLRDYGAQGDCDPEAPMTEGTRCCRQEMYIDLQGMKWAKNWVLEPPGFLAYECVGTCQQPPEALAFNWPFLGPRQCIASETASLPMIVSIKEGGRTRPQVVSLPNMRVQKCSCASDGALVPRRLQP

[14] = target: Calmodulin-1 (Homo sapiens) (UniProt P0DP23); test: CALM1 binders on microarrays, EGTA buffer, profiling panel, biochemical, small-molecule microarray, Cy5-labelled CALM1 (AID 1111); conditions: Cy5-CALM1 binding fluorescence, higher = more signal;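 further: labelled calmodulin applied in Tris saline Tween buffer holding calcium plus EGTA and DTT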
[15] = target: Calmodulin-1 (Homo sapiens) (UniProt P0DP23); test: calcium-bound CALM1 binders on microarrays, profiling panel, artefact control for SMM control-protein annotation, biochemical, small-molecule microarray, Cy5-labelled CALM1, plus calcium (AID 1112); conditions: Cy5-CALM1 binding fluorescence, higher = more signal;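 further: score merges spot fluorescence with signal to noise from triplicate slides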
[16] = small-molecule microarray binders of probe aWnt5a, primary screen, biochemical, biotinylated probe, 635/667 nm fluorescence (AID 1113); conditions: higher = more signal;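 further: score merges 667 nm fluorescence intensity with signal-to-noise per printed feature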
[17] = small-molecule microarray binders of probe aShh, primary screen, biochemical, biotinylated probe, 635/667 nm fluorescence (AID 1114); conditions: higher = more signal;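 further: probe is biotin-labelled aShh protein from a stem cell growth factor screen; measures binding of labelled protein to compounds printed on the slide; score merges feature fluorescence at 667 nm with signal-to-noise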
[18] = small-molecule microarray binders of probe aNog, primary screen, biochemical, biotinylated probe, 635/667 nm fluorescence (AID 1115); conditions: higher = more signal;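 further: probe is biotinylated aNog protein used at 0.15 µg/mL for 1 h at 4 C; z-score combines 667 nm fluorescence of each spot with its signal to noise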
[19] = target: Torsin-1A-interacting protein 1 (Homo sapiens) (UniProt Q5JTV8); test: LAP1 binders from COS7 cell lysate, primary screen, small-molecule microarray, 635/667 nm fluorescence (AID 1116); conditions: COS7-hLAP1 lysate binding, 635 nm fluorescence, higher = more signal
Sequence of Torsin-1A-interacting protein 1 (Homo sapiens) (Q5JTV8 whole entry, looked up): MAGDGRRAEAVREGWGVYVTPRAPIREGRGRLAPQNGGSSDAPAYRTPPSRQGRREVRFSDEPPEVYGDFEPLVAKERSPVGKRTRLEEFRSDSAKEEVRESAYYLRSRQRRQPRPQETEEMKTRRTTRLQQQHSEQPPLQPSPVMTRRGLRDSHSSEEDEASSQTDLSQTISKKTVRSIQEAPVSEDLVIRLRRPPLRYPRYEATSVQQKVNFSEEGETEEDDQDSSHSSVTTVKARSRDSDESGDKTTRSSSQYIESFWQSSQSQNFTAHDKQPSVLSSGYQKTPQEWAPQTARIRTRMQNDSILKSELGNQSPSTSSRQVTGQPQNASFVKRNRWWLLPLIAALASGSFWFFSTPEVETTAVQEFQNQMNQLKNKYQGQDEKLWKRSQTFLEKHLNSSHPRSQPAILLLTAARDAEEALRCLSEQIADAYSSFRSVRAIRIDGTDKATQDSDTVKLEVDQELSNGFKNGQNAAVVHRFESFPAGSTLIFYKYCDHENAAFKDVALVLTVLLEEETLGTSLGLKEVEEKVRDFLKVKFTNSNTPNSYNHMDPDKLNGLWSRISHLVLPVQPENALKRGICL

[20] = target: Alpha-bungarotoxin (Bungarus multicinctus) (UniProt P60615); test: alpha-bungarotoxin binders on microarray, profiling panel, artefact control for SMM control protein annotation, biochemical, small-molecule microarray, Alexa647 label, 635/667 nm fluorescence (AID 1117); conditions: alpha-BTX-A647 binding fluorescence, higher = more signal
Sequence of Alpha-bungarotoxin (Bungarus multicinctus) (P60615 whole entry, looked up): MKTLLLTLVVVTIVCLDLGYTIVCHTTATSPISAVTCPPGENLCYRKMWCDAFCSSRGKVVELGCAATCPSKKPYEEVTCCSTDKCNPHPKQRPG

Compound | composite z-score [1] | composite z-score [2] | composite z-score [3] | z-score [4] | composite z-score [5] | composite z-score [6] | composite z-score [7] | composite z-score [8] | composite z-score [9] | composite z-score [10] | composite z-score [11] | z-score [12] | composite z-score [13] | composite z-score [14] | composite z-score [15] | composite z-score [16] | composite z-score [17] | composite z-score [18] | composite z-score [19] | composite z-score [20]
CCCCCCCCCCC(O)C1C=CC2C(=O)N(Cc3ccccc3)C(=O)C2N1n1cnnc1 (stereo not given) | 0.724 | 0.897 | 0.739 | -0.47 (inactive) | -0.262 | 0.08 | -0.384 | -0.351 | -0.906 | 1.23 | 1.37 | -1.2 | -0.62 | 1.55 | 0.727 | 0.147 | 0.251 | 0.62 | 0.36 | 1.02
[N-]=[N+]=Nc1ccccc1[C@@H]1OC(c2ccc(OCCCO)cc2)=N[C@]1(CCS(=O)(=O)c1ccccc1)C(=O)N1CCOCC1 | 1.43 | 1.04 | 0.994 | -0.4 (inactive) | 1.37 | 1.09 | 0.569 | 1.36 | 0.14 | 1.58 | 1.03 | 2.34 | 0.647 | 1.74 | 0.764 | 0.16 | 0.326 | 0.939 | 1.42 | 2.84
COCCOC(=O)N1C(=O)[C@@]2(c3ccccc31)[C@H](c1ccc(O)cc1)N1[C@H](c3ccccc3)[C@H](c3ccccc3)OC(=O)[C@H]1[C@@H]2C(=O)N1CCc2cc(OC)c(OC)cc2C1 | 1.25 | 0.203 | 0.404 | -0.832 (inactive) | 1.36 | 0.92 | 0.869 | 1.03 | 0.84 | 0.451 | 0.607 | -1.47 | 1.01 | 0.889 | 0.579 | -0.0819 | -0.214 | -0.533 | 0.811 | 0.789
[N-]=[N+]=Nc1ccccc1[C@H]1OC(c2ccc(OCCCO)cc2)=N[C@@]1(CCS(=O)(=O)c1ccccc1)C(=O)O | 1.31 | 0.503 | 1.14 | -0.433 (inactive) | 0.104 | -0.359 | -0.18 | -0.116 | -0.601 | 1.25 | 0.447 | 0.86 | -0.512 | 1.16 | 0.373 | -0.131 | 0.0278 | 1.01 | 2 | 0.582
NC(=O)NCC#Cc1ccc2c(c1)[C@]1(C(=O)N2)[C@H](C(=O)NC[C@H](O)c2ccccc2)[C@H]2C(=O)O[C@H](c3ccccc3)[C@H](c3ccccc3)N2[C@@H]1c1ccc(O)cc1 | 1.23 | 0.0166 | -0.249 | 0.37 (inactive) | 0.893 | 0.664 | 0.575 | 0.553 | 0.314 | 1.72 | 1.38 | -0.257 | 0.691 | 2 | 0.916 | 0.551 | 0.456 | 0.921 | 1.45 | 2.19
CCOC(=O)C1=CCC(c2ccc([N+](=O)[O-])cc2)N(S(=O)(=O)c2ccc(C)cc2)C1 (stereo not given) | 0.376 | 0.616 | 0.983 | -0.22 (inactive) | -0.0502 | 0.0526 | -0.356 | 0.171 | -0.421 | 1.32 | 1.08 | -2.35 | -0.087 | 0.279 | 0.548 | -0.0644 | 0.138 | 0.61 | 0.304 | 0.159
C=C[C@@H](COC(C)=O)N(Cc1ccccc1[N+](=O)[O-])S(=O)(=O)c1ccc(Br)cc1 | 1.31 | 0.278 | -0.0205 | -2.18 (inactive) | 0.863 | 1.16 | 1.2 | 1.39 | 1.82 | 1.16 | 1.08 | -1.86 | 1.02 | 0.198 | -0.0348 | -0.0185 | -0.0192 | -0.56 | 0.954 | 0.864
C=CC[C@@H](OC(=O)Nc1ccc(OC)cc1)c1ccc(O)c2ccccc12 | 1.43 | -0.0942 | -0.0826 | -0.806 (inactive) | 1.2 | 1.28 | 1.06 | 1.4 | 1.23 | 1.07 | 0.94 | -3.47 | 1.07 | 0.0871 | -0.738 | -0.0006 | -0.154 | -0.139 | 0.3 | 0.824
COc1ccc(C(O)C2C=CC3C(=O)N(c4ccccc4)C(=O)C3N2Nc2ccc([N+](=O)[O-])cc2)cc1OCc1ccccc1 (stereo not given) | 1.4 | 1.86 | 1.15 | 0.465 (inactive) | 1.02 | 0.735 | 0.534 | 0.763 | -0.0143 | 1.07 | 0.664 | 0.872 | 0.0921 | 0.804 | 0.584 | 1 | 0.504 | 2.27 | 0.979 | 1.27
COCCCNC(=O)[C@@]1(c2ccc([N+](=O)[O-])cc2)CC(=O)N(CC23CC4CC(CC(C4)C2)C3)[C@@H]1c1ccc(CO)cc1 | 1.61 | 0.0245 | -0.0133 | 0.00653 (inactive) | 1.22 | 1.31 | 0.905 | 1.48 | 1.08 | 0.703 | 1.37 | -2.47 | 1.13 | -0.121 | -0.548 | -0.109 | -0.0119 | -0.761 | 0.422 | 0.572
COC(=O)[C@@]1(Cc2ccc(F)cc2)[C@H]2c3cc(C(=O)N4CCCC4)n(Cc4cccc5ccccc45)c3C[C@H]2CN1C(=O)c1ccccc1 | 1.53 | 0.479 | 0.854 | -2.29 (inactive) | 0.427 | -0.423 | 0.329 | 0.286 | -0.538 | 0.644 | 1.37 | -1.37 | -0.201 | 1.23 | 0.0721 | 0.0859 | 0.111 | 1.36 | 1.84 | 1.07

Reference: PubChem BioAssay
